High-throughput results from PubChem.
TDP1 block = blocks human tyrosyl-DNA phosphodiesterase 1. recombinant TDP1, AlphaScreen DNA substrate cleavage. Potency, µM (series often up to 130 µM), without a hit: top-dose activity change, negative = inhibition, hits mostly inhibitors. Q9NUW8. 350,000 compounds, 0.28% hits; further: potency means the concentration at half of the fitted maximal effect; on the % scale 0 is the no-effect control and ±100 the full control effect; nearly all actives have a fitted effect of over 40% in size
Target sequence (Q9NUW8 whole entry, looked up): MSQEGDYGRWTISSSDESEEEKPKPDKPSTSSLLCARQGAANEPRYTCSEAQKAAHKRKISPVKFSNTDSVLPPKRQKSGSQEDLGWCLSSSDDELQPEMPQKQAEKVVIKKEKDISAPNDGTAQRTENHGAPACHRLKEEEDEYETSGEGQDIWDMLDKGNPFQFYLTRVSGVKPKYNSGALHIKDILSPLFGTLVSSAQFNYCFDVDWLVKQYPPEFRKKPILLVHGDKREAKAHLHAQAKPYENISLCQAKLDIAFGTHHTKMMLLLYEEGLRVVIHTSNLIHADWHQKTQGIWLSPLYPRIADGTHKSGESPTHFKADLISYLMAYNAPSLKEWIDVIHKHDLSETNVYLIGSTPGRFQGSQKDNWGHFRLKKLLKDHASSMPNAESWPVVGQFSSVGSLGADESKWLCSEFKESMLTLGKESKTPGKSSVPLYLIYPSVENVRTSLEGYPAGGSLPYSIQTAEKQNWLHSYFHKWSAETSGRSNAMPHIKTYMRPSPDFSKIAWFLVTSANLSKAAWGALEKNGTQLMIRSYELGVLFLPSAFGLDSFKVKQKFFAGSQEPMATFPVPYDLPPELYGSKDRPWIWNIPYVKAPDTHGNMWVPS
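Compounds were preincubated with Tdp1 (1 nM final) for 15 min at room temperature before substrate (15 nM final) started a 5 min reaction; beads (10 ug/ml final) were then added for 10 min before AlphaScreen detection.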
IL1B secr inh = blocks inflammasome-driven IL-1 beta release; THP-1 LPS/ATP IL-1B secretion, AlphaLISA, 16 h; stronger effect = lower value; activity change, % at 57.5 µM; 360,000 compounds, 4.7% hits; AID 743279; in the data active means activity change below about -50%; inconclusive means mostly about -30% to -49%; further: on the % scale 0 is the no-effect control and ±100 the full control effect
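Secreted IL-1B measured by AlphaLISA bead assay after 16 h compound exposure of THP-1 cells; compounds (final up to 57.5 uM) added 1 h before LPS (250 ng/mL) and ATP (1.25 mM) stimulation; lower signal means less secretion.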
HepG2 viability = kills HepG2 cells in TGF-b inhibitor counter-screen. Potency, µM (series often up to 46.1 µM), for inactives: at the highest dose activity change, negative = cytotoxicity, most hits filed as cytotoxic. 410,000 compounds, 0.76% hits. HepG2 CAGA-GFP viability, ATP luminescence, 18 h; further: potency means the concentration at half of the fitted maximal effect
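CellTiter-Glo luminescence gave cytotoxicity after 18 hours at 37 degrees C. The cells were HepG2 CAGA-GFP in 1% FBS DMEM, stimulated with 500 pg/mL TGF-beta after compound addition. %Activity was normalised to no-cell wells (complete cell-killing) and DMSO (no toxicity), and curves were fitted and classified.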
TGFb inhibitor = TGF-b pathway inhibition | HepG2 CAGA-GFP TGF-b/SMAD3 reporter, GFP fluorescence, 18 h; TGF-beta stimulated, 500 pg/mL final | Potency, µM (titrated, usually from 46.1 µM), for inactives: top-dose activity, negative = inhibition, hits mostly inhibitors | 410,000 compounds, 1.2% hits | AID 588855; further: potency means the concentration at half of the fitted maximal effect; on the % scale 0 is the no-effect control and ±100 the full control effect; nearly all actives have a fitted effect of over 65% in size
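Per well, imaged GFP fluorescence of HEPG2 CAGA-GFP cells gives the signal; cells get compound, then TGF-beta (500 pg/mL final), 18 h at 37 degrees C; %Activity versus -TGF-beta and +DMSO controls.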
TDP1 cell noCPT = qHTS for Inhibitors of human tyrosyl-DNA phosphodiesterase 1 (TDP1): qHTS in cells in absence of CPT; Potency, µM (series often up to 46.2 µM), inactives show top-dose activity change, negative = growth inhibition, most hits filed as inhibitors; 420,000 compounds, 15% hits; DT40 Tdp1-/- hTDP1 cells, no CPT, ATP luminescence, 48 h; further: potency means the concentration at half of the fitted maximal effect; on the % scale 0 is the no-effect control and ±100 the full control effect; nearly all actives have a fitted effect of over 55% in size
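Readout: luminescence from CellTiter-Glo after 30 min in the dark at RT. Cells: DT40 Tdp1-/- with stable hTDP1, 400/well. Exposure: compounds alone, ≥48 hr, 37 °C.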
TDP1 cell CPT = DT40-hTDP1 cell growth loss with CPT; chicken DT40 Tdp1-/-;hTDP1 cells + 20 nM CPT, ATP luminescence, 48 h; Potency, µM (series often up to 46.2 µM), for inactives: top-dose activity change, negative = growth inhibition, hits mostly inhibitors; 420,000 compounds, 12% hits; AID 686979; further: potency means the concentration at half of the fitted maximal effect; on the % scale 0 is the no-effect control and ±100 the full control effect; nearly all actives have a fitted effect of over 55% in size
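Chicken DT40 Tdp1-/- cells complemented with human TDP1, 400 cells/well, exposed to compounds plus 20 nM camptothecin for at least 48 h at 37 C; viability read as ATP content by CellTiter-Glo luminescence.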
* = called active by the depositor; i = inactive; ? = inconclusive; . = no result shown; [ ] = another dose, or the depositor's remark. Sampled rows, rich in hits. Any-hit rate of the full collection: about 19%. Unless noted, the call rests on the fitted dose curve; in most records, active means well fitted curve in the direction sought with a large enough effect; inconclusive means small, poorly fitted or top-dose-only effect, or another doubt; inactive means no such curve, though single readings can be large; an effect the other way counts as inactive or inconclusive.

SMILES	TDP1 block	IL1B secr inh	HepG2 viability	TGFb inhibitor	TDP1 cell noCPT	TDP1 cell CPT
Cc1csc(N/N=C/c2ccc(O)c([N+](=O)[O-])c2)n1	?	9	-1%	-9%	26µM*	18µM*
CCOC(=O)N1CCC(N2C(=O)c3ccccc3C2Nc2ccc3c(c2)OCCO3)CC1 (configuration not stated)	8%	11	-11%	3%	?	?
COCC(C)Nc1ncnc2c1cnn2-c1ccc(Cl)cc1 (configuration not stated)	9%	-57*	-28%	1%	?	?
O=C(/C=C/c1cccc([N+](=O)[O-])c1)c1ccccc1	9%	.	.	.	.	.
CCOC(=O)c1cc(OC(=O)c2cccc(Cl)c2)n(-c2ccccc2)n1	5%	.	4%	-3%	-6%	-13%
COc1cccc(-n2c(SCC(=O)Nc3cc(C)on3)nc3ccccc3c2=O)c1	2%	-6	-21%	1%	?	?
CC(=O)Nc1cc(-c2cccc(C(=O)N(C)C)c2)cn2c(-c3ccccc3)cnc12	.	-11	-19%	-1%	?	?
Nc1ccc(N2CCN(c3ccc(Cl)c(Cl)c3)CC2)cc1	8%	-6	4%	-5%	9.2µM*	12µM*
Cc1ccc(S(=O)(=O)NCc2ccccc2)cc1C(=O)NCC1CCCO1 (configuration not stated)	1%	13	0%	15%	?	-4%
CCc1nnc(SCc2cc(C)ccc2C)c2cc3sc(C)cc3n12	0%	.	-15%	?	?	?
CC1(C(=O)NS(=O)(=O)c2ccc(C#N)cc2)CCN1C(=O)C1(c2ccc(Cl)cc2)CCC1 (configuration not stated)	.	26	-18%	2%	-30%	18µM*
CCCS(=O)(=O)NC(=O)C1(C)CCN(C(=O)c2ccc(C(F)(F)F)cc2)C1 (configuration not stated)	.	14	-10%	-3%	-13%	-19%
O=C(NCC(c1ccco1)N1CCCC1)c1cc2cc(Cl)ccc2o1 (configuration not stated)	3%	-26	-35%	-1%	?	18µM*
CCOc1ccc2cc(-c3nnc(Nc4ccc(C)cc4)s3)c(=O)oc2c1	-4%[12.3 µM]	.	5%	-7%	-14%	-3%
Cc1oc(C(=O)Nc2ccc(O)cc2)cc1COc1ccccc1	7%	-6	-18%	-9%	16µM*	?
CCc1ccc(-n2nc(C)c3c(C)cc(=O)n(CC(=O)Nc4cc(C)ccc4C)c32)cc1	5%	.	-29%	4%	-16%	-8%
CCSc1nsc(NC(=O)Nc2cccc(OC)c2)n1	.	-97*	-30%	22µM*	?	?
O=c1c2c3c(sc2nc2n1CCCCC2)CCCCC3	-6%	.	.	.	.	.
Cc1ccc(NC(=O)CSC(C)c2nc3ccccc3c(=O)[nH]2)cc1 (configuration not stated)	0%	i	-22%	-8%	-22%	-15%
CCc1ccc(-c2c(C)sc(NC(C)=O)c2C(N)=O)cc1	0%	?	-52%	-18%	23µM*	?
CC(=O)OC[C@@H]1O[C@@H](O/N=C2/C[C@@H](O)[C@@H](O)[C@@H]3[C@@H]4C(=O)N(Cc5ccccc5)C(=O)[C@H]4CC[C@@H]23)[C@H](OC(C)=O)[C@H](OC(C)=O)[C@@H]1OC(C)=O	6%[21 µM]	.	.	.	.	.
COc1cccc(C(=O)NCC2Cc3cccc(-c4cccnc4)c3O2)c1 (configuration not stated)	.	.	.	.	?	-12%[9.04 µM]
COc1ccc(-c2nc3cnc(Oc4ccccc4)nc3n(C3CC3)c2=O)cc1	.	.	.	.	-4%	0%
COc1ccc(C(=O)CN2CC(C)SC2=Nc2ccc(Cl)cc2)cc1 (configuration not stated)	5%	-5	-12%	-2%	23µM*	?
Cc1cccc(N2CCN(C(=O)CNC(=O)c3cccc([N+](=O)[O-])c3)CC2)c1C	6%	-8	-9%	-24%	18µM*	?
SMILES	TDP1 block	IL1B secr inh	HepG2 viability	TGFb inhibitor	TDP1 cell noCPT	TDP1 cell CPT
Cc1cccc(C)c1OCC(O)CN(Cc1ccccc1O)C1CCCCC1 (configuration not stated)	-2%	-66*	-33%	?	10µM*	16µM*
O=C(CCSc1ccc(Cl)cc1)c1ccco1	.	-96*	-87%	11µM*	2.1µM*	2.1µM*
CCOc1ccc2nc(N3CCCC(C(=O)NC4CCCC4)C3)sc2c1 (configuration not stated)	5%	19	-14%	-4%	21µM*	?
Cc1ccc(NC(=O)c2ccccc2OCC(=O)c2ccccc2)cc1	2%	-25	-33%	1%	?	?
COc1ccccc1-c1cc(C(=O)N2CCOCC2)no1	.	-12	-10%	6%	18%	11%
Cc1ccc(S(=O)(=O)Nc2cc3c4c(c2)CCC(=O)N4CCC3)cc1	.	60	-14%	6%	21µM*	?
O=[N+]([O-])c1ccc(Nc2ccccc2)c2nonc12	.	22	-33%	?	?	?
COCCN(CC(=O)NCc1ccc2c(c1)OCO2)C(=O)CCC(=O)Nc1nccs1	-2%	2	4%	-1%	-1%	-2%
CCOc1ccccc1N1CCN(C(=O)CCCN2C(=O)c3cccc4cccc(c34)C2=O)CC1	5%	-16	-10%	0%	21µM*	21µM*
COC(=O)c1sccc1S(=O)(=O)N1CCN(c2cccc(C)c2C)CC1	2%	.	0%	-1%	23µM*	?
CC(C(=O)Nc1ccc(C(F)(F)F)cc1)N(C)CC(=O)N1CCN(Cc2ccccc2)CC1 (configuration not stated)	2%	-51*	-16%	?	?	?
CCOCCOc1nc2c(c(=O)n(C)c(=O)n2C)n1CCc1ccccc1	-4%	19	2%	-8%	21µM*	18µM*
CCOC(=O)c1ccccc1NC1c2ccccc2C(=O)N1C1CCN(C(=O)OCC)CC1 (configuration not stated)	-8%	-8	-23%	?	16µM*	?
CC(C)(C)c1ccc(O)c(N=Cc2cc3c(cc2[N+](=O)[O-])OCO3)c1	.	49	-13%	6%	16µM*	?
